The values below come from PubChem BioAssay (NCATS).

Values without a mark were called inactive. Records with an inconclusive call do not appear. Activity calls are given as the source filed them. The call rests on the fitted dose curve; in most records, active means well fitted curve in the direction sought with a large enough effect; inconclusive means small, poorly fitted or top-dose-only effect, or another doubt; inactive means no such curve, though single readings can be large; an effect the other way counts as inactive or inconclusive.

The target of assay [1] is Glutathione peroxidase 1 (Homo sapiens) (UniProt P07203). The experiment in a line: Primary qHTS Assay for Inhibitors of Recombinant Selenoprotein Glutathione Peroxidase 1 (GPX1) (AID 1845191). Further: nearly all actives have a fitted effect of over 65% in size. On activity, negative = inhibition: on the % scale 0 is the no-effect control and ±100 the full control effect. Summed up: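 Recombinant GPX1 (10 nM final) was preincubated with compound for 30 min at room temperature, then reacted with 1 mM GSH, 0.5 mM CHP, 0.5 mM NADPH and 100 nM glutathione reductase; NADPH fluorescence (340/450 nm) was read at 0 and 15 min.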
Glutathione peroxidase 1 (Homo sapiens), sequence (P07203 whole entry, looked up): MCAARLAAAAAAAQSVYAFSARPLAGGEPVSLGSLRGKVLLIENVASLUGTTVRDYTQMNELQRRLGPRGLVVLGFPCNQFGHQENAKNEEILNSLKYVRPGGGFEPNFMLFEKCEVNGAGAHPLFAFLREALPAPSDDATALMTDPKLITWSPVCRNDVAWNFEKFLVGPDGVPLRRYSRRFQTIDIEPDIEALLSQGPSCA

Assay [2] addresses Phospholipid hydroperoxide glutathione peroxidase GPX4 (Homo sapiens) (UniProt P36969). The assay is described as follows: Primary qHTS Assay for Inhibitors of Recombinant Selenoprotein Glutathione Peroxidase 4 (GPX4) (AID 1845192). Further: nearly all actives have a fitted effect of over 65% in size. On activity change, negative = inhibition: series mostly up to about 50 µM; on the % scale 0 is the no-effect control and ±100 the full control effect. The gist of the method: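 GR-coupled readout: 100 nM GR, 1 mM GSH, 0.5 mM NADPH; NADPH fluorescence (ex 340/em 450 nm) read at t=0 and after 15 min RT. GPX4 200 nM, preincubated 30 min with compound; substrate 0.5 mM CHP.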
Background: Quantitative high-throughput screening tests each substance at several concentrations.

Assay [3] addresses Luciferin 4-monooxygenase (Photinus pyralis) (UniProt P08659). The assay is described as follows: Primary firefly luciferase (FLuc) qHTS assay for identification of artifact compounds. (AID 1845220). Further: nearly all actives have a fitted effect of over 60% in size.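 On activity change, negative = inhibition: series mostly up to about 54 µM; plate controls were DMSO vehicle for no effect and no enzyme for full effect.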 The gist of the method: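 In this counter-screen for luciferase artifacts, test compounds met substrate (10 uM each luciferin and ATP) before 10 nM enzyme started the reaction. Light output was measured 5 min later.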

The nature of assay [4]: Primary fluorescence-based thiol-reactive (MSTI) qHTS assay for identification of artifact compounds. (AID 1845221). Further: nearly all actives have a fitted effect of over 65% in size. Further: potency means the concentration at half of the fitted maximal effect.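 On activity change, negative = thiol reactive: series mostly up to about 54 µM; thiol-reactive compounds lower the probe fluorescence signal.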 The gist of the method: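 Thiol-reactive compounds detected by quenching of 4 uM MSTI fluorescence (525/598 nm) after 1 h room-temperature dark incubation in PBS pH 7.4, 2% DMSO. qHTS titration; percent inhibition Hill-fitted against Acetyl-MSTI/MSTI controls.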

For assay [5], the system named is Nanoluciferase (engineered Oplophorus gracilirostris luciferase). The experiment in a line: Primary Nanoluciferase (NLuc) qHTS assay for identification of artifact compounds. (AID 1845222).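 Further: NLuc secreted into diluted conditioned medium of S16 cells; series mostly up to about 54 µM; 0% = DMSO and -100% = no enzyme.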 Summed up: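 Using secreted nanoluciferase in S16 culture medium (0.22 um filtered, 1:55 dilution), compounds were preincubated 15 min at RT. Signal was generated with Nano-Glo reagent (1:100) over 5 min.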

A short description of assay [6]: Primary redox qHTS assay for identification of artifact compounds. (AID 1845223).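 Further: 0% = DMSO and 100% = reference compound.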 The gist of the method:
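Amplex Red (25 uM) and HRP (250 mU/mL) in HBSS, with compounds for 15 min, then 250 uM DTT for 30 min, room temperature, dark. Fluorescence 525/598 nm read; normalized to DMSO and 10 uM DA3003; Hill fit.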

Phospholipid hydroperoxide glutathione peroxidase GPX4 (Homo sapiens), sequence (P36969 whole entry, looked up): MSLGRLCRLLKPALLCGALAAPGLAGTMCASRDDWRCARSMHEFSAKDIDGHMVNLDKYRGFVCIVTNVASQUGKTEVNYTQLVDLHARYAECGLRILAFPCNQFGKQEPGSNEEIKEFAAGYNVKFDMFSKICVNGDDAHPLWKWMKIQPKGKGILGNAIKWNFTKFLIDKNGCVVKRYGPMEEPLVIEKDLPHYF

Consider `CCCCNc1ccc(-c2ccc(CN3CCOCC3)cn2)c(NC2CCC(O)CC2)c1` (stereo not given), for which the Potency result in assay [1], in assay [2], in assay [3], in assay [4], in assay [5] and in assay [6] was “inactive” in each case.
Regarding `C/C=C(/COC(=O)/C(C)=C/C)C(=O)OC(CC)c1ccc(OC)c(OC)c1` (stereo not given), the Potency entry in assay [1], in assay [2], in assay [3], in assay [4], in assay [5] and in assay [6] was “inactive” in each case.
Take `CC1(C)CCC[C@]2(C)[C@H]3CC(=O)O[C@]3(C)CC[C@@H]12`: the Potency entry in assay [1], in assay [2], in assay [3], in assay [4], in assay [5] and in assay [6] was “inactive” each time.
On to `CC1(C)CC[C@]2(CO[C@@H]3O[C@H](CO)[C@@H](O)[C@H](O)[C@H]3O)[C@@H](O)C[C@]3(C)C(=CCC4[C@@]5(C)CC[C@H](O[C@@H]6O[C@H](CO[C@@H]7O[C@H](CO[C@@H]8OC[C@@H](O)[C@H](O)[C@H]8O)[C@@H](O)[C@H](O)[C@H]7O)[C@@H](O)[C@H](O)[C@H]6O)C(C)(C)C5CC[C@]43C)[C@@H]2C1` (stereo not given in full), for which the Potency entry in assay [1] and in assay [2] was “inactive” throughout. The activity change, negative = inhibition in assay [3] was -4.11% [at 11.6 µM]. The activity change, negative = thiol reactive in assay [4] was 75.4% [at 11.5 µM]. The activity, negative = inhibition in assay [5] was 0.495% [at 11.6 µM]. Besides, in assay [6], the redox activity (% of DA3003) was 13.8% [at 11.5 µM].
Consider `C=C(C)[C@@H]1CC[C@]2(C)CC[C@]3(C)[C@H](CC[C@@H]4[C@@]5(C)CC[C@@H](O)C(C)(C)[C@@H]5CC[C@]43C)[C@@H]12`, for which the Potency result in assay [1], in assay [2], in assay [3], in assay [4], in assay [5] and in assay [6] was “inactive” throughout.
Regarding `O=C1CSc2ccccc2N1Cc1cccc(C(F)(F)F)c1`, the Potency result in assay [1], in assay [2], in assay [3], in assay [4], in assay [5] and in assay [6] was “inactive” throughout.
As for `CN(c1ccccc1CNc1nc(Nc2ccc3c(c2)CC(=O)N3)ncc1C(F)(F)F)S(C)(=O)=O`, the Potency entry in assay [1], in assay [2], in assay [3], in assay [5] and in assay [6] was “inactive” throughout. For the same molecule, in assay [4], the Potency was 10.6 µM (active).
`C/C1=C\C[C@]2(C)C(=O)C(O)=C([C@H](C)CO)[C@H]2C/C=C(\C)[C@@H](O)CC/C(C)=C/CC1`: the Potency entry in assay [1], in assay [2], in assay [3], in assay [4], in assay [5] and in assay [6] was “inactive” each time.
With `C[C@@H]1O[C@@H](OC[C@H]2O[C@@H](OC(CCCCc3ccc(O)cc3)CCc3ccc(O)cc3)[C@H](O)[C@@H](O)[C@@H]2O)[C@H](O)[C@H](O)[C@H]1O` (stereo not given in full), the Potency entry in assay [1], in assay [2], in assay [3], in assay [5] and in assay [6] was “inactive” in each case. Besides, the Potency in assay [4] was 7.93 µM (active).
As for `O=[N+]([O-])c1cccc2[nH]c(CNc3nc(N4CCOCC4)nc4c3ncn4-c3ccsc3)nc12`, the Potency entry in assay [1], in assay [2], in assay [3], in assay [5] and in assay [6] was “inactive” in each case. For the same molecule, the Potency in assay [4] was 10.6 µM (active).
With `CC1(C)CC[C@]23CO[C@@]4(CCC5[C@@]6(C)CC[C@H](O[C@@H]7OC[C@H](O[C@@H]8O[C@H](CO)[C@@H](O)[C@H](O)[C@H]8O)[C@H](O)[C@H]7O[C@@H]7O[C@H](CO)[C@@H](O[C@@H]8O[C@H](CO)[C@@H](O)[C@H](O)[C@H]8O)[C@H](O)[C@H]7O)[C@@](C)(CO)C6CC[C@@]5(C)[C@]4(C)C[C@H]2OC2OCC(O)C(O)C2O)C3C1` (stereo not given in full), the activity, negative = inhibition in assay [1] was -19.2% [at 9.52 µM]; in assay [5], 0% [at 11.6 µM]. Besides, the results for the activity change, negative = inhibition in assay [2] and in assay [3] were -5.8% [at 9.73 µM] and -1.22% [at 11.6 µM], respectively. Moreover, the activity change, negative = thiol reactive in assay [4] is 227% [at 11.5 µM]. In addition, the redox activity (% of DA3003) in assay [6] was 2.43% [at 11.5 µM].
Turning to `COc1ccc2nc(S(=O)(=O)Cc3ncc(C)c(OC)c3C)[nH]c2c1`, the Potency result in assay [1], in assay [2], in assay [3], in assay [4], in assay [5] and in assay [6] was “inactive” throughout.
As to `COCCOc1ccc(N2CCN(CCn3ncc4c3nc(N)n3nc(-c5ccco5)nc43)CC2)cc1`, the Potency entry in assay [1], in assay [2], in assay [3], in assay [4], in assay [5] and in assay [6] was “inactive” in each case.
For the molecule `COC(=O)CCC(=O)OC[C@]1(C)CCC[C@@]2(C)C3CC[C@]4(C)C=CC3(CCC12)C4` (stereo not given in full), the Potency result in assay [1], in assay [2], in assay [3], in assay [4], in assay [5] and in assay [6] was “inactive” each time.
For the molecule `O=C(Nc1ccc(-c2ccncc2)cc1)N[C@H](CO)c1ccccc1`, the Potency result in assay [1], in assay [2], in assay [3], in assay [4], in assay [5] and in assay [6] was “inactive” in each case.
Take `CC1(C)CC2C(O)c3cocc3CC(C)(O)C2C1` (stereo not given): the Potency result in assay [1], in assay [2], in assay [3], in assay [4], in assay [5] and in assay [6] was “inactive” each time.
With `CC(=O)OC1CC2C3(C)CCC(OC(=O)CC(=O)O)C(C)(C)C3CCC2(C)C2(C)CCC(C3(C)CCC(=O)O3)C12` (stereo not given), the Potency result in assay [1], in assay [2], in assay [3], in assay [4], in assay [5] and in assay [6] was “inactive” throughout.
Turning to `C/C=C1\[C@H](O[C@@H]2O[C@H](CO)[C@@H](O)[C@H](O)[C@H]2O)OC=C(C(=O)OC)[C@H]1CC(=O)O`, the Potency result in assay [1], in assay [2], in assay [3], in assay [4], in assay [5] and in assay [6] was “inactive” in each case.
For the molecule `CC/C=C\C/C=C\C/C=C\CCCCCCCC(=O)OCC(O)COC1OC(CO)C(O)C(O)C1O` (stereo not given), the Potency result in assay [1], in assay [2], in assay [3], in assay [4], in assay [5] and in assay [6] was “inactive” in each case.
For the molecule `COC(=O)C12CCC(C)C(C)C1C1=CCC3C4(C)CCC(OC(C)=O)C(C)(C)C4CCC3(C)C1(C)CC2` (stereo not given), the Potency entry in assay [1], in assay [2], in assay [3], in assay [4], in assay [5] and in assay [6] was “inactive” throughout.
